# According to PubChem BioAssay:
# Several values for one entry are separate records, joined by “and”; a condition that tells them apart may be missing. Equal values may be shown once. Activity calls are given as the source filed them.
# Legend:
# [1] = small molecules captured by biotinylated probe aFSTL3 – biochemical, small-molecule microarray, fluorescence 635/667, stem cell growth factor project, primary screen (AID 1064); conditions: higher = more signal;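 further: measures binding of the biotinylated anti-FSTL3 antibody to printed compounds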
# [2] = binders from COS7 lysate, DM2A8 probe, primary screen, torsin A project, cell lysate, small-molecule microarray, fluorescence 635/667 (AID 1065); conditions: higher = more signal, COS7 lysate expressing mutant human TOR1A
# [3] = small molecules captured by biotinylated probe aFGF2 – biochemical, small-molecule microarray, fluorescence 635/667, stem cell growth factor project, primary screen (AID 1067); conditions: higher = more signal;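 further: measures binding of biotinylated aFGF2 protein to printed compounds on slides; z-score merges feature fluorescence and signal-to-noise across triplicate slides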
# [4] = small molecules captured by biotinylated probe aFGF10 – biochemical, small-molecule microarray, fluorescence 635/667, stem cell growth factor project, primary screen (AID 1071); conditions: higher = more signal;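 further: score merges 667 nm spot intensity and signal to noise from triplicate slides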
# [5] = target: Neurogenic locus notch homolog protein 2 (Homo sapiens) (UniProt Q04721); experiment: small molecules binding Notch2 protein – biochemical, small-molecule microarray, 635 nm fluorescence, stem cell growth factors, primary screen (AID 1073); conditions: higher = more signal
# Chain of Neurogenic locus notch homolog protein 2 (Homo sapiens) (Q04721 whole entry, looked up, canonical isoform): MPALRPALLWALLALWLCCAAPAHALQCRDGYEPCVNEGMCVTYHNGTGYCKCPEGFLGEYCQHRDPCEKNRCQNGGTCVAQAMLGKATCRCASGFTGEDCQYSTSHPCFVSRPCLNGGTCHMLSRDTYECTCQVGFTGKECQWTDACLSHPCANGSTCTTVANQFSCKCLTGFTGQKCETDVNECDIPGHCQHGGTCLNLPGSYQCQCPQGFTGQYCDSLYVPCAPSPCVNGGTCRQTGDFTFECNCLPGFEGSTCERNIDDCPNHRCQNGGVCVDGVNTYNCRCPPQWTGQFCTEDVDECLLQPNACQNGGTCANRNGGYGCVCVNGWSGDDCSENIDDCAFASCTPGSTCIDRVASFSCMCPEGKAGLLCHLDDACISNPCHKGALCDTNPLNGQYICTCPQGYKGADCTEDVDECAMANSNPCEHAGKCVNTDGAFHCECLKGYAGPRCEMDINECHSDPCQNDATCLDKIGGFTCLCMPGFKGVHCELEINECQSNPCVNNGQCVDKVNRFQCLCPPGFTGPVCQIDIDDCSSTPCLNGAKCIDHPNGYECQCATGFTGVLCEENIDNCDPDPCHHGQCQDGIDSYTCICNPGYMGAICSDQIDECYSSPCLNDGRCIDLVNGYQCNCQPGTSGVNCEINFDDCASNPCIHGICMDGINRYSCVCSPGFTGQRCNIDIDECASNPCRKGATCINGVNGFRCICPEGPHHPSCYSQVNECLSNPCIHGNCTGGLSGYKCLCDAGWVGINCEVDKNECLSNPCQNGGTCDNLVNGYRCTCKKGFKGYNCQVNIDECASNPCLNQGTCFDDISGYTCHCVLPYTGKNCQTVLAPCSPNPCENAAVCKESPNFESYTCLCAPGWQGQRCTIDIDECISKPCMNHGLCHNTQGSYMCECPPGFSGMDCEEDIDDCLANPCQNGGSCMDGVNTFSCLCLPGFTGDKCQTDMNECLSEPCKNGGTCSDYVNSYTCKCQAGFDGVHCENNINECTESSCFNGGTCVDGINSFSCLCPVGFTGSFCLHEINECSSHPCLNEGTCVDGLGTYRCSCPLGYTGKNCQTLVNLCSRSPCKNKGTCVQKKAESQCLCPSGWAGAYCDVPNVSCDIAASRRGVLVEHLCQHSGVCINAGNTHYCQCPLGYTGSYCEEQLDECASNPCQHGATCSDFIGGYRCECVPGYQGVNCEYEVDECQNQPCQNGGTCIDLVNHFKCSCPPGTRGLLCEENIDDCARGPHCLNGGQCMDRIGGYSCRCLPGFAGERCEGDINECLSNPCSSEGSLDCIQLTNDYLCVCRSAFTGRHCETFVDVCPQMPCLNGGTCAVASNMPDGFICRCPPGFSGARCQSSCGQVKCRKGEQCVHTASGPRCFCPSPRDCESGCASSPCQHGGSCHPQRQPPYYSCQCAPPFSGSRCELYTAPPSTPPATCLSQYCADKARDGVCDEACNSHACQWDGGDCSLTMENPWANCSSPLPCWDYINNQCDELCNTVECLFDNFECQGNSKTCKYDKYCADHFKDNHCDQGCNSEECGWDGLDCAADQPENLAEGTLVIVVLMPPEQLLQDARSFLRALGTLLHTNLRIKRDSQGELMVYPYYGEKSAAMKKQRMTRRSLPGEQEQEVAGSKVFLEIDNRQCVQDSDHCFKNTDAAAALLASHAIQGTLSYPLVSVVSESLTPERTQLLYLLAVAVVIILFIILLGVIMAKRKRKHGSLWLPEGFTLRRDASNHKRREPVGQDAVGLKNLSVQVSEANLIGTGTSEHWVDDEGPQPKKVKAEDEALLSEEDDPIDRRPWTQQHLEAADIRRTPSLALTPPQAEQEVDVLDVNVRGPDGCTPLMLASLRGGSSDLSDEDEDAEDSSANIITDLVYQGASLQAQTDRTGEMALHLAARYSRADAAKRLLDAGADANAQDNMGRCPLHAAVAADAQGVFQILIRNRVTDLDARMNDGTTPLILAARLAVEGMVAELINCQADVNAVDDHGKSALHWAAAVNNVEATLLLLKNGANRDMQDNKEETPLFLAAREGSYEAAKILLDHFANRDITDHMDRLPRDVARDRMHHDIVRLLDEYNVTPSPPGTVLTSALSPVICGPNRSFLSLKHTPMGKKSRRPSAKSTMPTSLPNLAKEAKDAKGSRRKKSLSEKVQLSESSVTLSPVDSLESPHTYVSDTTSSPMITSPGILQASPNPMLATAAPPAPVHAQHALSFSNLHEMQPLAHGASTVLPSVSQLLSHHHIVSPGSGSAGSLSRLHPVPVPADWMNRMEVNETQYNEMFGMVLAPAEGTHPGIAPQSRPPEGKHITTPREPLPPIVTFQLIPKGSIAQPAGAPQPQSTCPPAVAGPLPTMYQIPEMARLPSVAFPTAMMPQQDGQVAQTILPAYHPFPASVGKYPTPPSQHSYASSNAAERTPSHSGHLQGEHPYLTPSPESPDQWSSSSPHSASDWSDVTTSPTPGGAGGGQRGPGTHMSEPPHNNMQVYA
# [6] = target: Pro-neuregulin-1, membrane-bound isoform (Homo sapiens) (UniProt Q02297); experiment: small molecules binding neuregulin-1 protein – biochemical, small-molecule microarray, fluorescence 635/667, psychiatric disease protein project, primary screen (AID 1075); conditions: NRG1 binding, 635 nm fluorescence, higher = more signal;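 further: score combines 667 nm spot fluorescence with signal to noise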
# Chain of Pro-neuregulin-1, membrane-bound isoform (Homo sapiens) (Q02297 whole entry, looked up, the tested form may be a part, canonical isoform): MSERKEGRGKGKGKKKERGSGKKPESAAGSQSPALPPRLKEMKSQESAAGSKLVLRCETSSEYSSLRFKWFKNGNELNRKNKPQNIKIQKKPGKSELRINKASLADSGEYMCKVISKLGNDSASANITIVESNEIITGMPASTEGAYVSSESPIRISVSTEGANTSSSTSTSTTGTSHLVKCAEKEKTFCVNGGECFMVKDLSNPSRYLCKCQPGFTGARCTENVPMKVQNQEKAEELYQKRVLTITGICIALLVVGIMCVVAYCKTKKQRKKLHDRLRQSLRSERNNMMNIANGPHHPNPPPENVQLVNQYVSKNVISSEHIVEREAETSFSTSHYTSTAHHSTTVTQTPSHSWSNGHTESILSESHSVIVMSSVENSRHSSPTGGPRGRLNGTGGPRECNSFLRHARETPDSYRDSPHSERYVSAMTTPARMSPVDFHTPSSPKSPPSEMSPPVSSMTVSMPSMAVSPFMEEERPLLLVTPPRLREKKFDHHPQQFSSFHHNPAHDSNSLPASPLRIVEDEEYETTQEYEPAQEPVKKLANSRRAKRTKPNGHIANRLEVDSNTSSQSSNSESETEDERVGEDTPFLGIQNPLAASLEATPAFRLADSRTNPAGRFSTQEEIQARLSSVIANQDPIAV
# [7] = tested on: Neuregulin-1 EGF-like domain; experiment: small molecules binding NRG1 EGF domain – biochemical, small-molecule microarray, 635 nm fluorescence, primary screen (AID 1081); conditions: higher = more signal;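 further: binding of the protein to compounds printed on small-molecule microarray slides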
# [8] = FRG1 expression reporter modulators in myotubes – cell-based, C2C12 myotubes, firefly/Renilla luciferase, luminescence, FRG1 inhibition for FSHD, primary screen (AID 1084); conditions: FRG1 promoter luciferase, higher = more signal, called active from +8 up or from −8 down
# [9] = small molecules captured by biotinylated probe aFST – biochemical, small-molecule microarray, fluorescence 635/667, stem cell growth factor project, primary screen (AID 1086); conditions: higher = more signal;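 further: score merges 667 nm fluorescence with signal-to-noise of each printed compound spot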
# [10] = binders of probe aHhip on microarray, primary screen, stem cell growth factor project, biochemical, small-molecule microarray, fluorescence 635/667 (AID 1087); conditions: higher = more signal;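 further: score merges spot fluorescence at 667nm with spot signal to noise ratio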
# [11] = tested on: PRMT1 (protein arginine N-methyltransferase 1); experiment: small molecules binding arginine methyltransferase PRMT1 – biochemical, small-molecule microarray, 635 nm fluorescence, primary screen (AID 1088); conditions: higher = more signal;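 further: binding of Prmt1 protein to compounds spotted on small-molecule microarray slides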
# [12] = growth effects on S. cerevisiae YJM789 – YJM789 clinical isolate, OD600, 24 h, basal, primary screen (AID 1089); conditions: higher = more signal, called active from +8 up or from −8 down;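 further: growth of clinical yeast isolate S. cerevisiae YJM 789 seeded 1000 cells per well; test concentration not given here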
# [13] = S. pombe growth modifiers, basal conditions – strain 972, OD600, 24 h, no modulator, primary screen (AID 1090);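 further: basal condition with compound alone and no growth modifier present; test concentration not given here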; conditions: S. pombe 972 growth, higher = more signal, called active from +8 up or from −8 down
# [14] = budding yeast growth modifiers under rapamycin – strain BY4716, OD600, 96 h, primary screen (AID 1091); further: test concentration not given here; conditions: S. cerevisiae BY4716 + rapamycin, higher = more signal, called active from +8 up or from −8 down
# [15] = target: Torsin-1A-interacting protein 2 (Homo sapiens) (UniProt Q8NFQ8); experiment: small molecules binding lysate-expressed LULL1 – cell lysate, human LULL1 lysate, 635/667 nm fluorescence, primary screen (AID 1092); conditions: small-molecule microarray, hLULL1 lysate binding, 635 nm fluorescence; higher = more signal;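 further: probe is lysate of COS7 cells overexpressing human LULL1; score merges per-feature 667 nm fluorescence with signal-to-noise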
# Chain of Torsin-1A-interacting protein 2 (Homo sapiens) (Q8NFQ8 whole entry, looked up): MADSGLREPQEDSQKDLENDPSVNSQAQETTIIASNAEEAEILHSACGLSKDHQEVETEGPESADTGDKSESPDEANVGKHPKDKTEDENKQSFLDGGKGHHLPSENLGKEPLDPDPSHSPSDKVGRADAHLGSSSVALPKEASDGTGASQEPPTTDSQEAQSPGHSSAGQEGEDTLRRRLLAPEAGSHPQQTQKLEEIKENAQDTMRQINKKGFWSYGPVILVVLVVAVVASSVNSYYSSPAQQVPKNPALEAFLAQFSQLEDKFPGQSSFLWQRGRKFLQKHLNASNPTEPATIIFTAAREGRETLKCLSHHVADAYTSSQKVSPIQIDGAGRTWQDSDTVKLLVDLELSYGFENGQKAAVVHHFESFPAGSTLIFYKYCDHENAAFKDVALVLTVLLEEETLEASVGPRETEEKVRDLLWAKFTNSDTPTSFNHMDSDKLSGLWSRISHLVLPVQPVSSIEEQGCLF
# [16] = optical density change of DRC41 E. coli – strain DRC41, OD650, 24 h, E. coli filamentation project, primary screen (AID 1093);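 further: MC1000 strain lacking acrAB efflux and sulA so SOS filamentation is blocked; test concentration not given here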; conditions: E. coli DRC41 growth, higher = more signal, called active from +8 up or from −8 down
# [17] = probe aLefty2 binding to arrayed compounds – biochemical, biotinylated probe, 635/667 nm fluorescence, primary screen (AID 1094); conditions: small-molecule microarray, higher = more signal;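 further: score merges spot fluorescence near 667 nm with spot signal-to-noise ratio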
# [18] = tested on: Noggin (protein binding on small-molecule microarray); experiment: small molecules binding Noggin protein – biochemical, 635/667 nm fluorescence, primary screen (AID 1095); conditions: 635 nm fluorescence, higher = more signal;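 further: score merges 667 nm feature fluorescence with signal to noise over triplicate slides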
# [19] = target: Neurogenic locus notch homolog protein 3 (Homo sapiens) (UniProt Q9UM47); experiment: small molecules binding NOTCH3 protein – biochemical, 635/667 nm fluorescence, primary screen (AID 1096); conditions: small-molecule microarray, 635 nm fluorescence, higher = more signal
# [20] = probe aEGFR binding to arrayed compounds – biochemical, biotinylated probe, 635/667 nm fluorescence, primary screen (AID 1097); conditions: small-molecule microarray, higher = more signal;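 further: probe is a biotinylated anti-EGFR antibody binding compounds printed on slides; score combines fluorescence near 667 nm and signal to noise of each spot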
SMILES,composite z-score [1],composite z-score [2],composite z-score [3],composite z-score [4],composite z-score [5],composite z-score [6],composite z-score [7],z-score [8],composite z-score [9],composite z-score [10],composite z-score [11],z-score [12],z-score [13],z-score [14],composite z-score [15],z-score [16],composite z-score [17],composite z-score [18],composite z-score [19],composite z-score [20]
CCOC(=O)NN=C1C[C@@H](O)[C@@H](O)[C@@H]2[C@@H]3C(=O)N(Cc4ccccc4)C(=O)[C@@H]3CC[C@@H]12,-0.629,0.0854,-0.202,0.295,0.388,0.318,-0.026,-0.0833 (inactive),-0.0089,-0.0391,0.249,0.872 (inactive),0.117 (inactive),0.552 (inactive),-0.572,-1.68 (inactive),-0.217,0.406,0.639,-0.282
COC(=O)C1=C(C)N(Cc2ccccc2)[C@]23O[C@](C(=O)OC)(C(=O)N2[C@@H]1c1ccccc1)[C@@H](c1ccccc1)[C@@H]3C(=O)c1ccccc1,-0.139 and -0.413,0.458 and -0.235,-0.0716 and -0.0931,0.236 and 0.391,0.789 and 0.499,0.489 and -0.621,0.428 and 0.602,-0.0163 (inactive) and 0.21 (inactive),0.398 and 0.155,-0.132 and -0.226,0.618 and 0.917,-1.15 (inactive) and -0.583 (inactive),-3.18 (inactive) and -1.19 (inactive),-1.82 (inactive) and -0.776 (inactive),0.869 and 0.031,-0.0517 (inactive) and 0.951 (inactive),-0.185 and 0.0062,0.115 and 0.974,0.58 and 0.216,0.0557 and -0.0428
C[C@@H]1CC[C@H]2C(=O)N3[C@@H](CC[C@@H](C)[C@@H]3c3ccc(-c4ccco4)cc3)C(=O)N2[C@H]1c1ccc(-c2ccco2)cc1,-0.23 and 1.14,0.762 and 1.98,-0.0084 and -0.0668,0.906 and 1.16,0.422 and 1.15,0.992 and 0.667,1.29 and 1.3,-0.248 (inactive) and 0.445 (inactive),0.443 and 1.26,0.132 and 0.259,1.56 and 1.49,-0.0519 (inactive) and -0.0158 (inactive),0.453 (inactive) and -1.28 (inactive),0.849 (inactive) and -0.324 (inactive),2.17 and 0.787,0.196 (inactive) and 0.917 (inactive),0.0935 and 0.525,1.34 and 1.77,1.04 and 1.06,0.0374 and 0.181
C=C[C@H](C)[C@@H](O)c1ccc(OCCO)cc1,0.535 and 0.672,-0.549 and -0.859,-0.215 and -0.188,-0.907 and -0.473,-1.9 and -0.991,-0.612 and 0.783,-0.0529 and 0.395,1.94 (inactive) and 2.3 (inactive),-0.552 and -0.723,-0.204 and -0.0393,-0.269 and 0.62,-0.766 (inactive) and 0.227 (inactive),-0.467 (inactive) and -0.537 (inactive),-0.647 (inactive) and 0.024 (inactive),-0.982 and 0.448,0.158 (inactive) and -0.18 (inactive),-0.184 and -0.0816,-0.565 and -0.187,-0.956 and -0.773,-0.403 and -0.216
